Results taken from the supplement of paper PMC4466140.

Target: AgAbp1
Test: SPOT peptide array binding signal intensity (averaged, normalized) (arbitrary units (background-subtracted, floor 0; scale differs between SH3 domains)); higher = stronger binding of the SH3 domain to the peptide
Method in brief: (§1)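 Cellulose membranes carried synthetic 15-mer peptides with cysteines swapped for serines. These were incubated overnight at 4°C with 10 μg/ml of GST-fused SH3 domains from four yeast species in TBS-based blocking buffer. Binding signal, detected with anti-GST antibody and quantified in Genespotter, is the normalized, background-subtracted spot intensity averaged over replicates, in arbitrary units specific to each domain.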

Binder | SPOT peptide array binding signal intensity
QPQRTAPKPPISAPR | 2

Target: AgBbc1
Test: as above
Method in brief: as §1

Binder | SPOT peptide array binding signal intensity
QPQRTAPKPPISAPR | 170

Target: AgBem1-D1
Test: as above
Method in brief: as §1

Binder | SPOT peptide array binding signal intensity
QPQRTAPKPPISAPR | 128

Target: AgBzz1-D1
Test: as above
Method in brief: as §1

Binder | SPOT peptide array binding signal intensity
QPQRTAPKPPISAPR | 51

Target: AgBzz1-D2
Test: as above
Method in brief: as §1

Binder | SPOT peptide array binding signal intensity
QPQRTAPKPPISAPR | 28

Target: AgCyk3
Test: as above
Method in brief: as §1

Binder | SPOT peptide array binding signal intensity
QPQRTAPKPPISAPR | 1

Target: AgFus1
Test: as above
Method in brief: as §1

Binder | SPOT peptide array binding signal intensity
QPQRTAPKPPISAPR | 11

Target: AgHof1
Test: as above
Method in brief: as §1

Binder | SPOT peptide array binding signal intensity
QPQRTAPKPPISAPR | 4.75

Target: AgHse1
Test: as above
Method in brief: as §1

Binder | SPOT peptide array binding signal intensity
QPQRTAPKPPISAPR | 14

Target: AgLsb1
Test: as above
Method in brief: as §1

Binder | SPOT peptide array binding signal intensity
QPQRTAPKPPISAPR | 0.5

Target: AgLsb4
Test: as above
Method in brief: as §1

Binder | SPOT peptide array binding signal intensity
QPQRTAPKPPISAPR | ≤ 0

Target: AgMyo5
Test: as above
Method in brief: as §1

Binder | SPOT peptide array binding signal intensity
QPQRTAPKPPISAPR | 327

Target: AgNbp2
Test: as above
Method in brief: as §1

Binder | SPOT peptide array binding signal intensity
QPQRTAPKPPISAPR | 1510

Target: AgRvs167
Test: as above
Method in brief: as §1

Binder | SPOT peptide array binding signal intensity
QPQRTAPKPPISAPR | 1

Target: AgSho1
Test: as above
Method in brief: as §1

Binder | SPOT peptide array binding signal intensity
QPQRTAPKPPISAPR | 4

Target: AgSla1-D1-D2
Test: as above
Method in brief: as §1

Binder | SPOT peptide array binding signal intensity
QPQRTAPKPPISAPR | ≤ 0

Target: AgSla1-D3
Test: as above
Method in brief: as §1

Binder | SPOT peptide array binding signal intensity
QPQRTAPKPPISAPR | ≤ 0

Target: CaAbp1-D1
Test: as above
Method in brief: as §1

Binder | SPOT peptide array binding signal intensity
QPQRTAPKPPISAPR | ≤ 0

Target: CaAbp1-D2
Test: as above
Method in brief: as §1

Binder | SPOT peptide array binding signal intensity
QPQRTAPKPPISAPR | 5

Target: CaBbc1
Test: as above
Method in brief: as §1

Binder | SPOT peptide array binding signal intensity
QPQRTAPKPPISAPR | 693

Target: CaBem1-D1
Test: as above
Method in brief: as §1

Binder | SPOT peptide array binding signal intensity
QPQRTAPKPPISAPR | 73

Target: CaBzz1-D1
Test: as above
Method in brief: as §1

Binder | SPOT peptide array binding signal intensity
QPQRTAPKPPISAPR | 1260

Target: CaBzz1-D2
Test: as above
Method in brief: as §1

Binder | SPOT peptide array binding signal intensity
QPQRTAPKPPISAPR | 420

Target: CaCyk3
Test: as above
Method in brief: as §1

Binder | SPOT peptide array binding signal intensity
QPQRTAPKPPISAPR | 0.5

Target: CaFus1
Test: as above
Method in brief: as §1

Binder | SPOT peptide array binding signal intensity
QPQRTAPKPPISAPR | ≤ 0

Target: CaHof1
Test: as above
Method in brief: as §1

Binder | SPOT peptide array binding signal intensity
QPQRTAPKPPISAPR | 0.5

Target: CaHse1
Test: as above
Method in brief: as §1

Binder | SPOT peptide array binding signal intensity
QPQRTAPKPPISAPR | ≤ 0

Target: CaLsb1
Test: as above
Method in brief: as §1

Binder | SPOT peptide array binding signal intensity
QPQRTAPKPPISAPR | 0.5

Target: CaLsb4
Test: as above
Method in brief: as §1

Binder | SPOT peptide array binding signal intensity
QPQRTAPKPPISAPR | ≤ 0

Target: CaMyo5
Test: as above
Method in brief: as §1

Binder | SPOT peptide array binding signal intensity
QPQRTAPKPPISAPR | 7.5

Target: CaNbp2
Test: as above
Method in brief: as §1

Binder | SPOT peptide array binding signal intensity
QPQRTAPKPPISAPR | 1340

Target: CaRvs167
Test: as above
Method in brief: as §1

Binder | SPOT peptide array binding signal intensity
QPQRTAPKPPISAPR | ≤ 0

Target: CaRvs167-3
Test: as above
Method in brief: as §1

Binder | SPOT peptide array binding signal intensity
QPQRTAPKPPISAPR | 1

Target: CaSho1
Test: as above
Method in brief: as §1

Binder | SPOT peptide array binding signal intensity
QPQRTAPKPPISAPR | 14

Target: CaSla1-D1-D2
Test: as above
Method in brief: as §1

Binder | SPOT peptide array binding signal intensity
QPQRTAPKPPISAPR | 291

Target: CaSla1-D3
Test: as above
Method in brief: as §1

Binder | SPOT peptide array binding signal intensity
QPQRTAPKPPISAPR | 0.5

Target: ScAbp1
Test: as above
Method in brief: as §1

Binder | SPOT peptide array binding signal intensity
QPQRTAPKPPISAPR | 8

Target: ScBbc1
Test: as above
Method in brief: as §1

Binder | SPOT peptide array binding signal intensity
QPQRTAPKPPISAPR | 268

Target: ScBem1-D1
Test: as above
Method in brief: as §1

Binder | SPOT peptide array binding signal intensity
QPQRTAPKPPISAPR | ≤ 0

Target: ScBzz1-D1
Test: as above
Method in brief: as §1

Binder | SPOT peptide array binding signal intensity
QPQRTAPKPPISAPR | 4

Target: ScBzz1-D2
Test: as above
Method in brief: as §1

Binder | SPOT peptide array binding signal intensity
QPQRTAPKPPISAPR | 15.5

Target: ScCyk3
Test: as above
Method in brief: as §1

Binder | SPOT peptide array binding signal intensity
QPQRTAPKPPISAPR | ≤ 0

Target: ScFus1
Test: as above
Method in brief: as §1

Binder | SPOT peptide array binding signal intensity
QPQRTAPKPPISAPR | ≤ 0

Target: ScHof1
Test: as above
Method in brief: as §1

Binder | SPOT peptide array binding signal intensity
QPQRTAPKPPISAPR | ≤ 0

Target: ScHse1
Test: as above
Method in brief: as §1

Binder | SPOT peptide array binding signal intensity
QPQRTAPKPPISAPR | ≤ 0

Target: ScLsb1
Test: as above
Method in brief: as §1

Binder | SPOT peptide array binding signal intensity
QPQRTAPKPPISAPR | ≤ 0

Target: ScLsb2
Test: as above
Method in brief: as §1

Binder | SPOT peptide array binding signal intensity
QPQRTAPKPPISAPR | ≤ 0

Target: ScLsb3
Test: as above
Method in brief: as §1

Binder | SPOT peptide array binding signal intensity
QPQRTAPKPPISAPR | 58

Target: ScLsb4
Test: as above
Method in brief: as §1

Binder | SPOT peptide array binding signal intensity
QPQRTAPKPPISAPR | ≤ 0

Target: ScMyo3
Test: as above
Method in brief: as §1

Binder | SPOT peptide array binding signal intensity
QPQRTAPKPPISAPR | 699

Target: ScMyo5
Test: as above
Method in brief: as §1

Binder | SPOT peptide array binding signal intensity
QPQRTAPKPPISAPR | 613

Target: ScNbp2
Test: as above
Method in brief: as §1

Binder | SPOT peptide array binding signal intensity
QPQRTAPKPPISAPR | 2700

Target: ScPex13
Test: as above
Method in brief: as §1

Binder | SPOT peptide array binding signal intensity
QPQRTAPKPPISAPR | 131

Target: ScRvs167
Test: as above
Method in brief: as §1

Binder | SPOT peptide array binding signal intensity
QPQRTAPKPPISAPR | ≤ 0

Target: ScSho1
Test: as above
Method in brief: as §1

Binder | SPOT peptide array binding signal intensity
QPQRTAPKPPISAPR | 6

Target: ScSla1-D1-D2
Test: as above
Method in brief: as §1

Binder | SPOT peptide array binding signal intensity
QPQRTAPKPPISAPR | 1730

Target: ScSla1-D3
Test: as above
Method in brief: as §1

Binder | SPOT peptide array binding signal intensity
QPQRTAPKPPISAPR | 25.5

Target: SpAbp1-D1
Test: as above
Method in brief: as §1

Binder | SPOT peptide array binding signal intensity
QPQRTAPKPPISAPR | 2.5

Target: SpBbc1
Test: as above
Method in brief: as §1

Binder | SPOT peptide array binding signal intensity
QPQRTAPKPPISAPR | 10

Target: SpBzz1-D1
Test: as above
Method in brief: as §1

Binder | SPOT peptide array binding signal intensity
QPQRTAPKPPISAPR | 260

Target: SpBzz1-D2
Test: as above
Method in brief: as §1

Binder | SPOT peptide array binding signal intensity
QPQRTAPKPPISAPR | 14.5

Target: SpCyk3
Test: as above
Method in brief: as §1

Binder | SPOT peptide array binding signal intensity
QPQRTAPKPPISAPR | 0.5

Target: SpHof1
Test: as above
Method in brief: as §1

Binder | SPOT peptide array binding signal intensity
QPQRTAPKPPISAPR | ≤ 0

Target: SpHof1-2
Test: as above
Method in brief: as §1

Binder | SPOT peptide array binding signal intensity
QPQRTAPKPPISAPR | 7.5

Target: SpHof1-3
Test: as above
Method in brief: as §1

Binder | SPOT peptide array binding signal intensity
QPQRTAPKPPISAPR | ≤ 0

Target: SpHse1
Test: as above
Method in brief: as §1

Binder | SPOT peptide array binding signal intensity
QPQRTAPKPPISAPR | ≤ 0

Target: SpLsb1
Test: as above
Method in brief: as §1

Binder | SPOT peptide array binding signal intensity
QPQRTAPKPPISAPR | ≤ 0

Target: SpLsb4
Test: as above
Method in brief: as §1

Binder | SPOT peptide array binding signal intensity
QPQRTAPKPPISAPR | 27.5

Target: SpMyo1
Test: as above
Method in brief: as §1

Binder | SPOT peptide array binding signal intensity
QPQRTAPKPPISAPR | 2550

Target: SpNbp2
Test: as above
Method in brief: as §1

Binder | SPOT peptide array binding signal intensity
QPQRTAPKPPISAPR | 22.5

Target: SpPex13
Test: as above
Method in brief: as §1

Binder | SPOT peptide array binding signal intensity
QPQRTAPKPPISAPR | 1

Target: SpRvs167
Test: as above
Method in brief: as §1

Binder | SPOT peptide array binding signal intensity
QPQRTAPKPPISAPR | 2.33

Target: SpSla1-D1-D2
Test: as above
Method in brief: as §1

Binder | SPOT peptide array binding signal intensity
QPQRTAPKPPISAPR | ≤ 0

Target: SpSla1-D3
Test: as above
Method in brief: as §1

Binder | SPOT peptide array binding signal intensity
QPQRTAPKPPISAPR | ≤ 0
